An excerpt weighted towards active compounds, which were near 2.9% of everything screened.
rCAG binder-1: binders of r(CAG) RNA repeats, primary screen, biochemical, fluorescence | inhibition, % at 3 µM | AID 651821, 2012 | r(CAG) RNA repeat, TO-PRO-1 dye displacement fluorescence | 370,000 tested, 1.3% active;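 active = inhibition above the plate cutoff, the mean of all test compounds on that plate plus 3 SD, cut at about 35% in these data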;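 also: 0% = DMSO alone and 100% = 100 µM mitoxantrone as full dye displacement; higher means more dye released from RNA so lower well fluorescence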
ZTA DNA inh: ZTA (EBV) inhibition in EBNA-1 counter-screen; ZTA-DNA binding, fluorescence polarization; inhibition, % at 11 µM; 320,000 tested, 0.15% active; in the data active = inhibition above about 33%
PAFAH1B3 FP inh: PAFAH1B3 enzyme inhibitors, primary screen, biochemical, fluorescence polarization, human | recombinant PAFAH1B3, FP-rhodamine probe | inhibition, % at 3.39 µM | 340,000 tested, 0.28% active | AID 492972, 2010;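 active = inhibition above the screen-wide average of all tested compounds plus 3 SD, cut at about 25% in these data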;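 also: 0% = enzyme with DMSO only and 100% = wells lacking PAFAH1B3 protein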
Target sequence (Q15102 whole entry, looked up): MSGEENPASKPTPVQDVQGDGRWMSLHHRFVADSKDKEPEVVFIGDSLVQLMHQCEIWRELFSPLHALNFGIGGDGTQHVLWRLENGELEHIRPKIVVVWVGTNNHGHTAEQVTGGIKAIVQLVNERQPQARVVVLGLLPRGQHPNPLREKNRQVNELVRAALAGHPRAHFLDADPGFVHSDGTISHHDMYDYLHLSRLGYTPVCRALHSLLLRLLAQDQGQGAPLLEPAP
PAFAH1B2 FP inh: PAFAH1B2 enzyme inhibitors, primary screen, biochemical, fluorescence polarization, human; 340,000 tested, 1.2% active; inhibition, % at 3.39 µM; AID 492953, 2010; Platelet-activating factor acetylhydrolase IB subunit alpha2 (Homo sapiens), P68402; recombinant PAFAH1B2, FP-rhodamine activity probe;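 active = inhibition above the mean of all tested compounds plus 3 SD, cut at about 24% in these data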;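 also: 0% = enzyme with DMSO and 100% = wells lacking PAFAH1B2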
Target sequence (P68402 whole entry, looked up): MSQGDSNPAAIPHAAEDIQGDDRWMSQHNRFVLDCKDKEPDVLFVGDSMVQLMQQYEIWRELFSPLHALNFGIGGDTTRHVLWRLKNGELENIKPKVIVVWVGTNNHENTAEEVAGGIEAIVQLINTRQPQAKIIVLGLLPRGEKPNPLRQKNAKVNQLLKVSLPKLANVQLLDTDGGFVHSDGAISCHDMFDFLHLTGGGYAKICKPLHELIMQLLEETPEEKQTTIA
PAFAH2 inh: PAFAH2 enzyme inhibitors, primary screen, biochemical, fluorescence polarization, human; Platelet-activating factor acetylhydrolase 2, cytoplasmic (Homo sapiens), Q99487; recombinant PAFAH2, FP-rhodamine activity probe; inhibition, % at 3.39 µM; 340,000 tested, 0.99% active; AID 492956, 2010;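 active = inhibition above the mean over all tested compounds plus 3 SD, cut at about 30% in these data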;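 also: inhibitors block probe labeling of enzyme so polarization drops; 0% = enzyme with DMSO and 100% = wells lacking PAFAH2 protein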
EBNA-1 inh: EBNA-1 DNA-binding inhibitors, primary screen, biochemical, fluorescence polarization. 300,000 tested, 0.34% active. inhibition, % at 14.8 µM; in the data active = inhibition above about 28%
rCAG binder conf: small molecules binding CAG repeat RNA – biochemical, fluorescence, confirmation; r(CAG) RNA repeat, TO-PRO-1 dye displacement fluorescence; 4,300 tested, 70% active; AID 652065, 2013; inhibition, % at 3 µM; shares compounds with rCAG binder-1;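 active = inhibition above a per-plate cutoff, the mean inhibition of sample wells plus 3 SD, cut at about 35% in these data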;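 also: loss of TO-PRO-1 fluorescence as compound displaces dye from 1x1 AA loop RNA; 0% = DMSO only wells and 100% = 100 µM mitoxantrone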
dCAG dye counter: displacement of TO-PRO-1 from CAG DNA duplex, counter-screen for rCAG RNA repeat binder project, biochemical, fluorescence, TO-PRO-1 dye, d(CAG) DNA oligo | shares compounds with rCAG binder-1 | d(CAG) DNA oligo TO-PRO-1 dye displacement | inhibition, % at 3 µM | 4,300 tested, 94% active;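 active = inhibition above its plate's cutoff, the mean test-well inhibition plus 3 SD, cut at about 4.8% in these data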;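 also: 0% = DNA dye mix with DMSO and 100% = 100 µM mitoxantrone; hits displace the dye from DNA and so lower well fluorescence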
dCAG dye DR: inhibitors of DNA CAG/GTC TO-PRO-1 complex, dose response, counter-screen for rCAG RNA repeat binder project, biochemical, fluorescence, TO-PRO-1 dye. shares compounds with rCAG binder-1. DNA CAG/GTC duplex TO-PRO-1 dye displacement fluorescence. IC50, µM. 250 tested, 20% active; in the data active = IC50 below about 10 µM
dCAG TOPRO ctr: TO-PRO-1 dye complex inhibitors on d(CAG) DNA, dose response, counter-screen, biochemical, fluorescence, late stage; shares compounds with rCAG binder-1; d(CAG) DNA duplex TO-PRO-1 dye displacement; IC50, µM; 30 tested, 80% active; AID 720649, 2013
rCAG binder-2: molecules binding r(CAG) RNA repeats, late stage dose response, late-stage follow-up, biochemical, fluorescence, dose response, powder samples; shares compounds with rCAG binder-1; r(CAG) RNA TO-PRO-1 dye displacement; IC50, µM; 30 tested, 100% active; AID 720651, 2013
* = called active by the depositor. Unless noted, no rule for the calls is given here.

Screening N=C1/C(=C\c2ccc(Br)o2)C(=O)N=C2SC(CC(=O)N3CCOCC3)=NN12 returned rCAG binder-1 36*, ZTA DNA inh 2, PAFAH1B3 FP inh 3, PAFAH1B2 FP inh -3, PAFAH2 inh 9, EBNA-1 inh 1, rCAG binder conf 18 and dCAG dye counter 5.1*.
Screening O=C(NCCc1c[nH]c2ccccc12)OCc1cn(Cc2ccccc2F)nn1 returned rCAG binder-1 5.
`O=C(Nc1nc2ccccc2[nH]1)C1CC1` gave rCAG binder-1 -1, ZTA DNA inh 7, PAFAH1B3 FP inh 2, PAFAH1B2 FP inh -1, PAFAH2 inh 3 and EBNA-1 inh -8.
For Oc1c(Br)cc(Br)cc1/C=N/NC(=S)N[C@H]1CC2C=CC1C2 (stereo partly drawn) the results were rCAG binder-1 74*, ZTA DNA inh 9, PAFAH1B3 FP inh 21, PAFAH1B2 FP inh 15, PAFAH2 inh 57*, EBNA-1 inh -4, rCAG binder conf 66*, dCAG dye counter 29* and dCAG dye DR inactive.
`COC(=O)c1c(NS(=O)(=O)c2ccc3ccccc3c2)sc2c1CCCC2` gave rCAG binder-1 44*, ZTA DNA inh 13, PAFAH1B3 FP inh 4, PAFAH1B2 FP inh 3, PAFAH2 inh 7, EBNA-1 inh -1, rCAG binder conf 70*, dCAG dye counter 32*, dCAG dye DR inactive, dCAG TOPRO ctr 2.9* and rCAG binder-2 1*.
Screening Cc1ccc(NC(=O)CSc2n[nH]c(-c3ccncc3)n2)c(C)c1 returned rCAG binder-1 2, ZTA DNA inh -1, PAFAH1B3 FP inh 7, PAFAH1B2 FP inh 4, PAFAH2 inh -1 and EBNA-1 inh -17.
`CC1CCc2c(sc(Nc3nc4c(F)cccc4s3)c2C(N)=O)C1` (stereo not drawn) gave rCAG binder-1 42*, ZTA DNA inh 2, PAFAH1B3 FP inh -3, PAFAH1B2 FP inh -1, PAFAH2 inh 4, EBNA-1 inh 11, rCAG binder conf 26 and dCAG dye counter 14*.
For Cc1c(COc2ccc3ccccc3c2)nnn1CC(=O)NS(=O)(=O)c1ccccc1C(F)(F)F the results were rCAG binder-1 70*, rCAG binder conf 64* and dCAG dye counter 26*.
CCS(=O)(=O)c1ccc(O)c(NC(=O)c2ccc(S(=O)(=O)N3CCCCCC3)cc2)c1 was read as rCAG binder-1 37*, PAFAH1B3 FP inh 11, PAFAH1B2 FP inh 10, PAFAH2 inh 13, rCAG binder conf 46* and dCAG dye counter 11*.
Screening COC1C=COC2(C)Oc3c(C)c(O)c4c(O)c(c(CN5CCN(C)CC5)c(O)c4c3C2=O)NC(=O)C(C)=CC=CC(C)C(O)C(C)C(O)C(C)C(OC(C)=O)C1C (stereo not drawn) returned rCAG binder-1 37*, PAFAH1B3 FP inh 7, PAFAH1B2 FP inh 0, PAFAH2 inh 8, rCAG binder conf 34 and dCAG dye counter 7.5*.
Screening Cc1ccccc1NC(=O)NCCCCc1ccccc1 returned rCAG binder-1 -5, ZTA DNA inh 13, PAFAH1B3 FP inh 9, PAFAH1B2 FP inh 1, PAFAH2 inh 1 and EBNA-1 inh 9.
Screening CCNc1ccc(Br)cc(C(=O)/C=C/c2ccc(Cl)cc2)c1=O returned ZTA DNA inh 8, PAFAH1B3 FP inh 11, PAFAH1B2 FP inh 7, PAFAH2 inh 28 and EBNA-1 inh -2.
For O=S(=O)(c1cc(O)ccc1O)c1cccc2c(S(=O)(=O)c3cc(O)ccc3O)cccc12 the results were rCAG binder-1 43*, ZTA DNA inh 4, PAFAH1B3 FP inh 22, PAFAH1B2 FP inh 23, PAFAH2 inh 15, EBNA-1 inh -2, rCAG binder conf 36* and dCAG dye counter 24*.
For Cc1ccc(S(=O)(=O)Nc2nc(C)c(NC(=O)Nc3ccc(Cl)cc3Cl)s2)cc1 the results were rCAG binder-1 62*, ZTA DNA inh 6, PAFAH1B3 FP inh 13, PAFAH1B2 FP inh 12, PAFAH2 inh 13, EBNA-1 inh 4, rCAG binder conf 59* and dCAG dye counter 24*.
For COc1ccc(CC(=O)OCC(=O)Nc2ccc3c(c2)OCO3)cc1 the results were rCAG binder-1 -1, ZTA DNA inh 3, PAFAH1B3 FP inh -2, PAFAH1B2 FP inh 6, PAFAH2 inh 8 and EBNA-1 inh -2.
For COc1cc(/C=N/NC(=O)c2ccc(CN3C(=O)c4cccc5cccc3c45)cc2)cc(OC)c1O the results were rCAG binder-1 15, ZTA DNA inh -16, PAFAH1B3 FP inh 19, PAFAH1B2 FP inh 9, PAFAH2 inh -14 and EBNA-1 inh -15.
Screening O=C(CSc1ncnc2nc[nH]c12)Nc1nnc(SCc2ccc(Cl)c(Cl)c2)s1 returned rCAG binder-1 42*, ZTA DNA inh -4, PAFAH1B3 FP inh -3, PAFAH1B2 FP inh 4, PAFAH2 inh 1, EBNA-1 inh 0, rCAG binder conf 61* and dCAG dye counter 24*.
Screening CCCCCCOC(=O)Nc1ccc(S(=O)(=O)Nc2cccc([N+](=O)[O-])c2)cc1 returned rCAG binder-1 45*, ZTA DNA inh 2, PAFAH1B3 FP inh -3, PAFAH1B2 FP inh 11, PAFAH2 inh -3, EBNA-1 inh -8, rCAG binder conf 46* and dCAG dye counter 14*.
Screening O=C(O)CCN1C(=O)c2ccc(NC(=O)C(c3ccccc3)c3ccccc3)cc2C1=O returned rCAG binder-1 48*, ZTA DNA inh 0, PAFAH1B3 FP inh 8, PAFAH1B2 FP inh 6, PAFAH2 inh 8, EBNA-1 inh 7, rCAG binder conf 35* and dCAG dye counter 8.0*.

Assay outcomes from PubChem.
